Assay results: PubChem BioAssay AID1030 (National Center for Advancing Translational Sciences (NCATS), 2008)
Among all 220,000 compounds or so, about 16,000 (7.3%) were called active. Not shown: some 25% with an inconclusive outcome. This excerpt belongs to a sample that is enriched for actives. Values without a mark were called inactive. Calls follow the shape of the dose curve; as a rule, active = well fitted inhibition curve with a large enough effect (not every such curve was filed as active); inconclusive = small, poorly fitted or top-dose-only effect, or another doubt; inactive = no such curve, though single readings can be large or run the other way.

biological target: Aldehyde dehydrogenase 1A1 (Homo sapiens) (UniProt P00352); experiment: qHTS Assay for Inhibitors of Aldehyde Dehydrogenase 1 (ALDH1A1); details: Purified ALDH1A1, NADH fluorescence, propionaldehyde substrate; series mostly up to 75.3 µM; activity, negative = inhibition: at the top concentration;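 as to activity, negative = inhibition: plate controls were no enzyme wells and a reference inhibitor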
Potency is read from the fitted curve at half-maximal effect.

Aldehyde dehydrogenase 1A1 (Homo sapiens), sequence (P00352 whole entry, looked up): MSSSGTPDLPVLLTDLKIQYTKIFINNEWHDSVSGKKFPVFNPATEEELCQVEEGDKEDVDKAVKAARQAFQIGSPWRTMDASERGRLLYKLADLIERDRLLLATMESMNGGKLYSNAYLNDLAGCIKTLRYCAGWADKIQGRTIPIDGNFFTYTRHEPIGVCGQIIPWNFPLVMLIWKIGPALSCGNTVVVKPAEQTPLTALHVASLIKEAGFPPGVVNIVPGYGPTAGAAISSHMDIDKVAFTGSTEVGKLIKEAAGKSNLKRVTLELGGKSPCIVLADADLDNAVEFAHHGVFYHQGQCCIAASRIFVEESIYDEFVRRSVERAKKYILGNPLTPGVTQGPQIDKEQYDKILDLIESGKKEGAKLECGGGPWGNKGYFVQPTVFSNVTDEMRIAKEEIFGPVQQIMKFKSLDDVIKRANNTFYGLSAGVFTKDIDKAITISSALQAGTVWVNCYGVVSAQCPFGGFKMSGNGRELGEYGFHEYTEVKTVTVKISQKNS

| SMILES | activity, negative = inhibition | Potency |
| --- | --- | --- |
| COC(=O)CSC1=C(C#N)C(c2ccccc2OC)C(C(=O)OC)C(=O)N1 (configuration not stated) | 5.25% |  |
| CN(C)/C=C1/Nc2ccccc2C1=O |  | 25.1 µM (active) |
| O=C(Nc1ncc2c(n1)CC(c1ccco1)CC2=O)c1ccc(Cl)cc1 (configuration not stated) |  | 10 µM (active) |
| COc1ccc(C(=O)NNS(=O)(=O)c2ccc(C)cc2)cc1 | 3.99% |  |
| CCOC(=O)c1ccc(N2C(=O)CC(N3CCC(C(=O)OCC)CC3)C2=O)cc1 (configuration not stated) |  | 12.6 µM (active) |
| CCCc1nc2c([nH]1)C(c1cccnc1)C(C#N)=C(N)O2 (configuration not stated) |  | 7.94 µM (active) |
| CCn1c(SCC(=O)N(C)C2CCS(=O)(=O)C2)nnc1-c1cccs1 (configuration not stated) | -6.37% |  |
| CCCCn1c(N)c(N2CCOCC2)c(=O)n(CC(=O)NCCc2ccccc2)c1=O | 8.85% |  |
| O=C(NC(=O)N1CCOCC1)c1ccccc1 | -6.7% |  |
| Cc1cc(C)n2nc(SCC(=O)NC(=O)NCc3ccco3)nc2n1 | -7.79% |  |
| COc1cc2[nH]c(=S)n(Cc3ccc(F)cc3)c(=O)c2cc1OC | 6.91% |  |
| O=C(c1ccc(S(=O)(=O)N2CCOCC2)cc1)N1CCN(c2ccccc2)CC1 | 2.43% |  |
| COc1ccc(C(=O)Nc2ccc(F)cc2F)cc1 | 1.45% |  |
| C[C@@H]1CC[C@]2(O[C@@H](CCO)C[C@H](O)[C@H]2O)O1 | -4.09% |  |
| Cn1c(=O)n(C)c2cc(NS(=O)(=O)c3ccc(F)cc3)ccc21 | -6.74% |  |
| O=C(Cn1cnc2c(nnn2-c2ccccc2)c1=O)N1CCC(Cc2ccccc2)CC1 | 5.85% |  |
| CCOc1ccc(CCNC(=O)C(CC)n2nc(C)n3c(cc4sccc43)c2=O)cc1OCC (configuration not stated) |  | 31.6 µM (active) |
| Cc1cc(C)cc(NC(=O)N(C)Cc2ccccc2)c1 | 0.822% |  |
| CC1CCN(S(=O)(=O)c2ccc3ncn(CC(=O)N(C)C4CCCCC4)c(=O)c3c2)CC1 | -1.32% |  |
| CC(CNC(=O)c1ccc(Br)o1)NC(=O)c1ccc(Br)o1 (configuration not stated) |  | 28.2 µM (active) |
| COc1ccc(/C=N/NC(=O)Nc2ccc3nsnc3c2)c(OC)c1 | 13.8% |  |
| O=C(NC1CC1)C1CCCN(C(=O)NC2CCCCC2)C1 (configuration not stated) | 2.75% |  |
| FC(F)(F)c1cccc(Cc2noc(CN3CCC(N4CCCCC4)CC3)n2)c1 | 8.7% |  |

| SMILES | activity, negative = inhibition | Potency |
| --- | --- | --- |
| COc1ccccc1CSc1nc2ccccc2[nH]1 | 4.43% |  |
| CCCCCCCCCCCCN1C(=O)CSC1c1cccnc1 (configuration not stated) | -14.6% |  |
| C/C(=N\NC(=O)NC1CCCCC1)c1ccc(OC(F)F)cc1OC(F)F | -6.28% |  |
| CC(=O)C1C(c2ccc(Cl)cc2)NC(=O)NC1(O)C(F)(F)F (configuration not stated) | 8.56% |  |
| O=C(CSCc1ccc(Cl)cc1)N1CCN(Cc2ccc3c(c2)OCO3)CC1 | -12.3% |  |
| O=C(COc1ccccc1)Nc1ccc(N2CCN(C(=O)c3cccs3)CC2)cc1 | -11.5% |  |
| CCOc1ccc(/C=C(/NC(=O)c2ccccc2)C(=O)NCCC(=O)O)cc1 | 3.16% |  |
| COc1ccc(C2/C(=C(/O)c3ccc(OC(C)C)cc3)C(=O)C(=O)N2CCCN2CCOCC2)cc1 (configuration not stated) |  | 25.1 µM (active) |
| CCc1c(SCCC(=O)O)nc2ccccc2c1C | -7.58% |  |
| CC(C)(C)c1cc(CN2CCN(CCC#N)CC2)cc(C(C)(C)C)c1O |  | 7.08 µM (active) |
| Clc1ccc(-c2cc(-c3ccccn3)on2)c(Cl)c1 | 17% |  |
| Cn1c(=O)c2c(nc(N/N=C/c3cccs3)n2Cc2ccc(Br)cc2)n(C)c1=O | -4.65% |  |
| COc1ccc(CN(C(=O)c2cccs2)c2nccs2)cc1OC | 2.43% |  |
| CCCC(=O)N1CCc2[nH]c3ccccc3c2C1 | 0.311% |  |
| Cc1cc([N+](=O)[O-])c(-c2ccc(/C=N/n3cnnc3)o2)cc1Cl | 4.82% |  |
| Cc1ccccc1C(=O)N1CCC(C(=O)Nc2ccc(S(=O)(=O)N(C)C(C)C)cc2)CC1 |  | 12.6 µM (active) |
| COc1ccc(S(=O)(=O)NC(C)C(=O)Nc2cccc([N+](=O)[O-])c2)cc1 (configuration not stated) | 0.552% |  |
| Cc1cccc(NC(=S)Nc2ccc3cn[nH]c3c2)c1 |  | 10 µM (active) |
| CCC(C)NC(=O)c1nn(C)c(=O)c2ccccc12 (configuration not stated) | 5.8% |  |
| CN(CCOc1ccc(Br)cc1)CC(=O)Nc1cccc(S(=O)(=O)NC2=NCCC2)c1 | 5.31% |  |
| CCOC(=O)c1ccccc1NC(=S)N1CCC(C(N)=O)CC1 | -8.79% |  |
| COc1ccccc1N1CCN(C(=O)c2ccc(Cl)c(S(=O)(=O)N3CCCC3)c2)CC1 | 0.0267% |  |
| COC(=O)C(NC(=O)c1ccc(OC)cc1)(Nc1ncc(S(=O)(=O)c2ccc([N+](=O)[O-])cc2)s1)C(F)(F)F (configuration not stated) | -8.58% |  |

| SMILES | activity, negative = inhibition | Potency |
| --- | --- | --- |
| O=[N+]([O-])c1ccccc1/C=N/n1c(COc2ccccc2)n[nH]c1=S |  | 15.8 µM (active) |
| COC(=O)CCC(=O)N1CCCC(CO)(Cc2ccccc2)C1 (configuration not stated) | 1.8% |  |
| COc1ccc(C2OCC3(CO2)SC(=O)NC3=O)cc1OC (configuration not stated) | 2.24% |  |
| COc1ccc(S(=O)(=O)N(C)CC(=O)N2CCCC2)cc1Cl | -3.37% |  |
| COc1ccc(NC(=S)Nc2ccccc2Cl)cn1 | 9.98% |  |
| CCn1c2ccccc2c2cc(NC(=S)N3CCOCC3)ccc21 | -0.0483% |  |
| C/C(=C\c1ccco1)CN1CCC(N2CCC(C(=O)N3CCOCC3)CC2)CC1 |  | inactive |
| Cc1ccc(S(=O)(=O)N/N=C\c2cc3c(cc2[N+](=O)[O-])OCO3)cc1 |  | 1.26 µM (active) |
| C=CCN(Cc1nc(-c2cc(OC)c3c(c2)OCO3)oc1C)C1CCS(=O)(=O)C1 (configuration not stated) | 3.94% |  |
| Cc1ccc(C(NC(=O)N2CCCC2)C(Cl)(Cl)Cl)cc1F (configuration not stated) | 8.02% |  |
| Cc1c(C=O)n(C)n(-c2ccccc2)c1=O | -2.02% |  |
| NS(=O)(=O)c1ccc(NC(=O)/C=C/c2ccccc2Cl)cc1 | 5.79% |  |
| c1csc(-c2nnc(COc3ccc4c(c3)OCO4)o2)c1 | -8.68% |  |
| Cc1cc(/C=C2/SC(=O)N(CC(=O)N3CCCC3)C2=O)ccc1N1CCOCC1 | 5.53% |  |
| CC(C)(C)C1CCc2c(sc3nc(SCC(N)=O)nc(N)c23)C1 (configuration not stated) | -2.86% |  |
| O=C1CSC(=S)N1/N=C/c1ccc(O)c([N+](=O)[O-])c1 |  | 1.26 µM (active) |
| CCCSc1nc2c(c(=O)n(C)c(=O)n2C)n1Cc1ccc(C)cc1 |  | 25.1 µM (active) |
| CN1CCN(C(=O)C2=C[C@H](c3ccc4c(c3)OCO4)C[C@H](OCc3ccc(CO)cc3)O2)CC1 | -2.84% |  |
| COc1ccc(C(=O)Nc2ccc(-n3nncc3C(C)(C)C)cc2)cc1 | -9.59% |  |
| CCCN(C(=O)CSc1nnnn1C)c1c(N)n(Cc2ccccc2)c(=O)[nH]c1=O | 3.4% |  |
| CCC1(C)Cc2c(sc3nnn(CC(=O)Nc4ccc(Cl)cc4)c(=O)c23)CO1 (configuration not stated) | 1.5% |  |
